697 NFkB inh = inhibitors of PMA/ionomycin-induced NF-kB reporter, 697 cells, primary screen, B-cell NF-kB inhibitor project, cell-based, luminescence, uHTS. 697 B-cell NF-kB luciferase reporter, 16 h. inhibition, % at 4 µM. hit rate 0.33% among 330,000; in the data active means inhibition above about 35%
Gli-Sufu antag = Gli-Sufu pathway antagonists, primary screen, luciferase luminescence, Sufu-KO-LIGHT cells, uHTS; Sufu-KO-LIGHT fibroblasts, Gli luciferase reporter luminescence; inhibition, % at 5 µM; hit rate 0.74% among 340,000;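 active means inhibition above about 55%, limit read from the data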;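 further: 0% = DMSO-treated cells and 100% = wells with medium but no cells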
Beta cell apopt = inhibitors of cytokine-induced beta cell apoptosis, primary screen, luminescence | INS-1E cytokine-induced death, ATP luminescence, 48 h; percent of positive-control rescue, neutral wells zero | protection from apoptosis, % (test concentration not listed) | hit rate 0.8% among 300,000 | AID 435005, 2010;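 active means Every replicate reaches about 75%, or at least half do and their mean reaches it too, limit read from the data; inconclusive means At least half of replicates reach the limit but their mean does not; inactive means Under half of replicates reach the limit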;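 further: 0% = cytokine-treated negative control wells and 100% = positive control rescue; higher means more ATP so stronger rescue from cytokine killing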
CSC inhib = cancer stem cell viability inhibitors, primary screen, luminescence; cancer stem cell-like cells viability; inhibition, % at 7.5 µM; hit rate 1.1% among 300,000; AID 2717, 2010; in the data active means inhibition above about 75%; inconclusive means no clear call, values can overlap the other calls; tested in HMLE shEcad cells
Mdm2-MdmX inh = inhibitors of human Mdm2-MdmX association, primary screen, cell-based, luminescence, split luciferase, SaOS-2, uHTS; Protein Mdm4 (Homo sapiens) + E3 ubiquitin-protein ligase Mdm2 (Homo sapiens), …; SaOS-2 split-luciferase Mdm2/MdmX complementation; inhibition, % at 8 µM; hit rate 3% among 330,000; AID 485346, 2010;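 active means inhibition of at least 50% at 8 µM in the primary screen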
Jurkat NFkB inh = inhibitors of induced NF-kB luciferase reporter, primary screen, TCR NF-kB activation inhibitor project, cell-based, luminescence, uHTS | Jurkat, PMA/ionomycin-induced NF-kB luciferase reporter | inhibition, % at 4 µM | hit rate 0.53% among 330,000 | AID 435003, 2010; in the data active means inhibition above about 50%
697 NFkB conf = PMA/ionomycin-induced NF-kB reporter inhibitors, 697 retest, confirmation, B-cell NF-kB inhibitor project, cell-based, luminescence, single concentration; hit rate 35% among 2,000; shares compounds with 697 NFkB inh; inhibition, % at 4 µM; 697 B-cell NF-kB luciferase, 16 h; AID 449746, 2010; in the data active means inhibition mostly above about 28%, no sharp cut-off; inactive means mostly below about 22%
Mdm2 MdmX conf = Mdm2-MdmX complex disruptors, retested hits, confirmation, luminescence, single concentration. AID 489028, 2010. hit rate 55% among 10,000. shares compounds with Mdm2-MdmX inh. inhibition, % at 8 µM. Mdm2-MdmX binding, luminescent assay; in the data active means inhibition above about 40%
Full FLuc ctr = full-length luciferase signal inhibition, confirmation, counter-screen for Mdm2/MdmX interaction inhibitor project, cell-based, single concentration, SaOS-2 | shares compounds with Mdm2-MdmX inh | hit rate 77% among 6,200 | SaOS-2 full-length luciferase counterscreen, luminescence | inhibition, % at 8 µM | AID 504607, 2011;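 active means mean inhibition at 8 µM reaching about 37%, which flags the compound as non-specific, limit read from the data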;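 further: p53-null SaOS-2 cells with luciferase driven by a doxycycline-inducible promoter; compound on cells about two nights before reading with doxycycline added after day one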
The depositor's hits bear a star; i = inactive; ? = inconclusive; / = no result shown. Shown are actives, neighbours in structure and some others; about 4.5% of the full set was active somewhere.

SMILES | 697 NFkB inh | Gli-Sufu antag | Beta cell apopt | CSC inhib | Mdm2-MdmX inh | Jurkat NFkB inh | 697 NFkB conf | Mdm2 MdmX conf | Full FLuc ctr
O=C1c2ccccc2C(=O)N1CSc1ncccn1 | 36* | -3 | 7 | -2 | 21 | -7 | -9 | / | /
COc1ccc(-c2ccc(C(C)=O)cc2)cc1[C@H]1[C@H]2C=CC[C@@H](C)[C@@H]2C(=O)N1Cc1ccccc1 | 48* | 18 | 12 | 19 | 58* | 31 | 49* | 11 | /
Oc1ccc(N=Nc2ccc3c(c2)OCO3)c2ccccc12 | -306 | / | 99* | 140* | 94* | 16 | -22 | 92* | 59*
COc1ccc(OC)c(-c2nn(-c3ccccc3)cc2C(=O)N2CCc3ccccc3C2)c1 | 10 | 1 | -7 | -15 | 16 | 18 | / | / | /
O=C(CNC(=O)c1ccc(Cl)c([N+](=O)[O-])c1)NCC1CCCO1 (stereo not drawn) | -8 | 23 | -5 | 7 | -8 | -4 | / | / | /
Cn1c(-c2ccccc2)cc2c3no[n+]([O-])c3ccc21 | -262 | -9 | 106* | 108* | 58* | -33 | -133 | 73* | 53*
O=C(NCc1nc2ccccc2[nH]1)C1=C[C@H](c2ccccc2)C[C@H](OCc2ccc(CO)cc2)O1 | -6 | 13 | -5 | -3 | 5 | 3 | / | / | /
COc1cc(/C=C2/SC(=NCc3ccccc3)N(Cc3ccccc3)C2=O)ccc1O | 24 | -7 | -5 | 0 | 44 | 6 | / | / | /
Cc1nc(NCc2ccc(S(N)(=O)=O)cc2)c2c(C)c(C)sc2n1 | -4 | 8 | 4 | 11 | 23 | 0 | / | / | /
Cc1ccc(-n2c(-c3ccccc3)c[n+]3c2CCc2ccccc2-3)c(C)c1 | 49* | 87* | 130* | 28 | 82* | 33 | 28* | 66* | 26
Cc1ccc(/C=C2\SC(=S)N(CCCC(=O)NC3CCCC3)C2=O)cc1 | 85* | 16 | 1 | -1 | 63* | 19 | 80* | 34 | /
O=C(CCCc1ccccc1)NCCS(=O)(=O)N1CCN(c2ccc(F)cc2)CC1 | 10 | -4 | -6 | -8 | -1 | 10 | / | / | /
CCc1ccc(NC(=O)[C@H](Cc2c[nH]c3ccccc23)NC(=O)[C@@H]2Cc3ccccc3CN2)cc1 | i | -17 | / | -2 | 93* | -67 | -76 | 83* | 24
C(=N\Nc1nc(Nc2ccccc2)nc(Nc2ccccc2)n1)/c1cccnc1 | 35* | 3 | 19 | / | 72* | -15 | 30* | 51* | 81*
Cc1ccc(NC(=O)[C@H](Cc2c[nH]c3ccccc23)NC(=O)[C@@H]2Cc3ccccc3CN2)c(C)c1 | i | -3 | -3 | -13 | 97* | -48 | -5 | 82* | 49*
Cc1cc(N/N=C/c2cccc(Cl)c2)nc(NCc2ccccc2)n1 | 5 | 31 | 13 | 56 | 30 | -1 | / | / | /
CCOC(=O)/C=C(\C)Sc1cc(=O)oc2ccccc12 | 36* | -4 | -38 | 53 | 55* | -3 | 28* | 34 | /
CC[C@]12c3[nH]c4ccccc4c3CCN1C(=O)C(CC(=O)NCCC1=CCCCC1)C[C@@H]2C(=O)N1CCN(C(=O)c2ccco2)CC1 (stereo partly drawn) | -16 | 7 | -7 | / | 27 | 1 | / | / | /
CCOC(=O)/C(C#N)=C\c1cc(C)n(-c2ccccc2)c1C | -286 | 2 | -4 | -3 | 56* | -126 | -106 | 79* | 155*
C=CCN(C(=O)c1csnn1)C(C(=O)NC1CCCC1)c1ccccc1F (stereo not drawn) | 3 | -25 | 2 | -15 | 3 | 18 | / | / | /
Cc1ccc(C)c(-n2nnnc2Sc2nnnn2-c2ccccc2)c1 | 35* | 8 | / | 68 | 100* | 43 | 33* | 79* | 52*
Cn1nc(-c2ccc(N3CCOCC3)c(NS(=O)(=O)c3ccccc3)c2)c2ccccc2c1=O | 61* | 9 | 8 | -6 | 65* | 16 | 33* | 31 | /
CC1(C)C2CC[C@]3(C)C(CC=C4[C@@H]5C[C@@](C)(CO)[C@@H](O)C[C@]56C[C@@H](OC6=O)[C@]43C)[C@@]2(C)CC[C@@H]1O (stereo partly drawn) | 12 | -5 | 4 | -14 | 6 | 1 | / | / | /
CC(C)=CCc1cc(-c2oc3cc(O)cc(O)c3c(=O)c2O)ccc1O | 6 | -11 | -8 | 1 | 8 | -6 | / | / | /
Cc1cnc(NC(=O)COc2cccc3c2OC(C)(C)C3)s1 | i | -6 | 1 | -8 | 77* | -60 | i | 68* | 42*
SMILES | 697 NFkB inh | Gli-Sufu antag | Beta cell apopt | CSC inhib | Mdm2-MdmX inh | Jurkat NFkB inh | 697 NFkB conf | Mdm2 MdmX conf | Full FLuc ctr
CCN1CCN(c2nc3c(c(=O)[nH]c(=O)n3C)n2Cc2ccccc2F)CC1 | 10 | / | / | 3 | -3 | 5 | / | / | /
CCCn1nc(Oc2nc(NCC)nc(NC(C)C)n2)ccc1=O | 62* | 21 | 5 | 6 | 35 | 11 | 26 | / | /
CC(=O)Nc1nc(C)c(-c2csc(Nc3cccc([N+](=O)[O-])c3)n2)s1 | 45* | -6 | 13 | 1 | 90* | 18 | 9 | 71* | 36
CC(=O)Nc1cc(-c2nn(C)c(=O)c3ccccc23)ccc1N1CCCCC1 | 26 | 5 | 1 | 7 | -1 | 14 | / | / | /
Cc1c(O)ccc(/C=N/Nc2ncccc2[N+](=O)[O-])c1O | -371 | -108 | 6 | 15 | -65 | -131 | -278 | / | /
Cn1nnnc1Sc1ncnc2scc(-c3ccc([N+](=O)[O-])cc3)c12 | -399 | 25 | -7 | 73 | 99* | 44 | -197 | 100* | 50*
NC(=O)c1ccc(NC(=O)COC(=O)CCN=C2NS(=O)(=O)c3ccccc32)cc1 | -3 | 4 | 0 | -4 | 16 | -8 | / | / | /
CCOc1ccccc1CNC(=O)c1cc2oc3ccccc3c2n1C | -359 | 3 | 8 | 33 | 84* | -33 | -163 | 87* | 26
O=C(Nc1ccc(C(=O)N2CCOCC2)cc1)c1cnn2c(C(F)F)cc(-c3ccccc3)nc12 | 1 | 12 | -2 | -6 | 27 | -1 | / | / | /
CCN(CC)C(=O)N1c2ccccc2C=Cc2ccccc21 | i | 1 | -8 | 43 | 85* | -72 | i | 80* | 34

Source: PubChem (several laboratories)
